Compound activity (PubChem)
A selection: hits, their analogues and other compounds. The true share with any hit is near 2.9%.
FAS-TE inh = FAS thioesterase (human) inhibition. P49327. recombinant FAS-TE, OMFH fluorogenic substrate, fluorescence endpoint. inhibition, % at 15 µM. 360,000 tested, 0.67% active. AID 602261;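 active = compounds whose normalised, plate-corrected inhibition of enzyme fluorescence in the single-dose primary screen is 50% or more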;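 also: 0% = DMSO with enzyme and 100% = substrate without enzyme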
proKLK7 act = activates the human kallikrein-7 zymogen | activation, % at 7 µM | 370,000 tested, 0.9% active | P49862 | purified proKLK7, EDANS-DABCYL substrate fluorescence; 100% is mature enzyme control, 0% vehicle;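 active = activation above the mean of all tested compounds plus 3 SD, computed per campaign excluding outliers beyond control limits, cut at about 13% in these data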
Target sequence (P49862 whole entry, looked up): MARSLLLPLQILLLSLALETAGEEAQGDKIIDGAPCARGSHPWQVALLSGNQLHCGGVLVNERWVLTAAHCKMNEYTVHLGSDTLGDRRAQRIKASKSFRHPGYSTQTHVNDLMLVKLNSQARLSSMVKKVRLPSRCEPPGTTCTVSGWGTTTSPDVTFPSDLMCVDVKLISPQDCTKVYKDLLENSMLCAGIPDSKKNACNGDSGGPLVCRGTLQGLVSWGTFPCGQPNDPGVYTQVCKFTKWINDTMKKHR
SMARCA2 act = SMARCA2 function activation, primary screen; AID 652017; 370,000 tested, 1% active; activation, % at 9.1 µM; MG213 cells, MMTV-luciferase reporter, dexamethasone, overnight; in the data active = activation above about 7.8%;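 also: 0% = vehicle wells and 100% = reference activator wells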
GAA850 FXN act = frataxin GAA850 promoter activation | HEK293 lucGAA850 FXN promoter luciferase reporter, 24 h; percent of 10 µM SAHA response | activation, % at 6 µM | 360,000 tested, 0.56% active;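 active = activation above the average of all compounds screened plus 3 SD, cutoff fixed separately per campaign, cut at about 7.5% in these data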;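 also: 0% = DMSO wells and 100% = 10 µM SAHA wells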
SMARCA2 act conf = SMARCA2 activation, confirmation screen; MG213 cells, MMTV-luciferase with dexamethasone, luminescence, overnight; MG213 cells expressing E1A, Rb sequestered; DMSO wells 0%, reference activator 100%; 3,500 tested, 30% active; AID 652260; shares compounds with SMARCA2 act; activation, % at 9.1 µM;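 active = activation above its plate's cutoff, the mean activation of tested wells plus 3 SD, cut at about 7.9% in these data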
VP16 Luc act = GAL4-VP16 reporter activation counter-screen. activation, % at 9.1 µM. AID 686939. shares compounds with SMARCA2 act. 3,500 tested, 41% active. HEK293 GAL4-VP16 pG5luc reporter, luciferase luminescence; scaled: DMSO wells 0%, SAHA wells 100%;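 active = activation above the solvent-only control well mean plus 3 SD, averaged across control plates, cut at about 5.2% in these data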
* marks the source's active call; other numbers are inactive results; / = not tested or not shown.

SMILES	FAS-TE inh	proKLK7 act	SMARCA2 act	GAA850 FXN act	SMARCA2 act conf	VP16 Luc act
Cc1ccccc1-c1cc2nc(NCc3ccncc3)n(C)c(=O)c2s1	5.6	1.0	11.3*	1.1	3.3	2.8
CCOc1ccc(/C=N/NS(=O)(=O)c2ccc(C)cc2)cc1OC	-3.8	0.6	-1.8	3.8	/	/
CNc1ncnc2c1ncn2[C@@H]1O[C@H](CO)[C@@H](O)[C@H]1O	-2.3	0.5	8.4*	-1.8	-0.5	0.5
O=C(Nc1nnc(-c2ccc(F)cc2)s1)Nc1ccccc1F	-0.8	0.0	-1.5	-0.5	/	/
CC1CCC(NC(=O)c2ccc(CS(=O)(=O)Cc3ccccc3F)o2)CC1 (centres undefined)	0.1	-0.2	0.3	0.1	/	/
C=CCNc1ncnc2c1cnn2-c1ccc(Cl)cc1	3.7	0.6	11.7*	3.2	8.3*	11.5*
CCCS(=O)(=O)Nc1ccc(Nc2c3ccccc3nc3ccccc23)c(OC)c1	6.0	6.1	15.1*	-10.9	23.6*	2.7
O=C(CCS(=O)(=O)c1ccccc1)N(CCCN1CCOCC1)c1nc2c(F)cccc2s1	9.2	0.9	3.7	4.8	/	/
O=C(NN=C1CCCCCC1)c1ccc2c(c1)OCO2	-8.0	0.1	10.4*	0.5	3.3	4.3
O=c1c2[nH]c3cccc(Cl)c3c2ncn1CC1CCCO1 (centres undefined)	-3.1	-0.2	8.2*	2.6	4.6	3.4
Cc1ccc(-c2csc(NC(=O)CSc3nc4ccccc4c(=O)n3CCCN(C)C)n2)cc1	-32.9	-1.0	10.0*	3.5	6.5	0.9
CCCC(=Nc1ccc(N)cc1)C1=C(O)C(C(=O)OC)C(C)(C)CC1=O (centres undefined)	-6.0	0.9	8.2*	1.6	-3.5	3.3
Cn1cccc1/C=N/N1CCN(Cc2ccccc2)CC1	-3.9	-0.1	16.3*	0.6	1.4	0.9
O=S1(=O)C[C@H](N2CCN(CCO)CC2)[C@@H](COCc2ccccc2)N1	-4.2	-0.2	8.1*	/	-3.5	2.7
CCOC(=O)c1ccc(N2C(=O)CC(N3CCC(C(N)=O)(N4CCCCC4)CC3)C2=O)cc1 (centres undefined)	-5.6	0.1	-1.0	2.9	/	/
Cc1cc(C(=O)c2cccs2)c(N)s1	-1.7	-0.3	8.9*	0.2	-1.4	2.4
O=C(CN1C(=O)COc2ccccc21)NCCCN1CCN(c2ccccc2F)CC1	-7.5	0.9	-1.2	4.1	/	/
O=C(Nc1nc2c(s1)C(=O)CCC2)c1ccccc1	-8.4	0.5	8.3*	0.0	9.7*	12.0*
Cc1cc2cc(OCc3ccccc3)ccc2n1C	19.5	0.6	12.8*	2.8	4.1	8.1*
COc1ccc(-n2nc3cc(C)c(N)c(Br)c3n2)cc1	10.8	-4.4	8.4*	6.6	10.6*	11.1*
COc1cc(OC)c2c(-c3cccc(-c4cccc(C)c4)c3)cc(=O)oc2c1	21.2	-4.5	-0.1	-3.9	/	/
CSCCC(NS(=O)(=O)c1ccccc1F)C(=O)NCC(C)(C)N1CCOCC1 (centres undefined)	-9.6	0.1	-1.7	1.3	/	/
O=C(CCN1C(=O)COc2ccccc21)NCCN1CCN(c2ccccc2F)CC1	-6.4	-0.3	8.7*	-1.9	-1.1	1.9
CC(=O)n1cc(/C=C2/N=C(c3ccccc3)OC2=O)c2ccccc21	1.1	-1.2	8.2*	-2.6	-0.7	1.3
CN(CCO)c1c2c(nc3cc(-c4cccc(F)c4)nn13)CCCC2	3.8	-4.2	13.4*	6.7	11.2*	18.4*
SMILES	FAS-TE inh	proKLK7 act	SMARCA2 act	GAA850 FXN act	SMARCA2 act conf	VP16 Luc act
Oc1ccc(/C=N/Nc2nccnc2Cl)cc1	-4.7	0.1	13.5*	6.5	6.6	7.5*
Cc1ccc(-c2nc3ccc(C)cn3c2CC2CCCCC2)cc1	18.8	-1.6	8.1*	/	1.2	5.1*
O=C1/C(=C/c2cccs2)Cc2ccccc21	-3.4	-0.4	9.6*	3.7	8.3*	2.7
Nc1ccc(O)c(-c2nc3ccccc3s2)c1	-5.4	-7.0	3.6	2.4	/	/
CCc1ccc2[nH]c(=O)c(CN(CCN(CC)CC)C(=O)Nc3ccccc3OC)cc2c1	-6.9	0.2	9.0*	0.4	-0.6	0.9
Cn1c(=S)c2[nH]c(SCCC(C)(C)C)nc2n(C)c1=O	-1.3	0.0	3.0	2.6	/	/
C[C@@H]1CNCCN1c1ccc(N2CCN(Cc3ccccc3)[C@@H](C)C2)c(C#N)c1	/	1.6	0.6	/	/	/
CC(C(=O)OCC(=O)c1c(N)n(C)c(=O)n(C)c1=O)N1C(=O)c2ccccc2C1=O (centres undefined)	-7.8	0.9	10.4*	1.1	7.1	0.1
COc1cccc(CNC(=O)COC(=O)c2ccc(C(=O)c3ccccc3)cc2)c1	12.1	0.7	-0.9	1.6	/	/
O=S(=O)(c1cccc(-c2n[nH]c(=S)n2C2CCCC2)c1)N1CCOCC1	0.0	0.9	8.8*	1.4	-0.9	0.4
CN1CCN([C@@H]2CS(=O)(=O)N[C@H]2COCc2ccccc2)CC1	-5.6	0.5	-2.8	/	/	/
COc1cccc2sc(N)nc12	-9.5	-0.1	6.6	3.6	/	/
O=C(Nc1nc2ccccc2n1CCN1CCOCC1)c1ccc(Cl)cc1	-0.4	-0.6	8.0*	5.1	-2.6	2.2
Nc1cc(C2CCCC2)nn1-c1ccccc1	-4.1	0.1	9.0*	2.6	18.0*	5.0
N#Cc1ccc(CCc2ccccc2)[nH]c1=O	-6.0	2.2	-1.9	-1.8	/	/
CCOC(=O)c1nn(-c2ccc(Cl)cc2)c2nnc(Cc3ccccc3)c(=O)n12	8.4	-0.1	12.1*	0.2	-1.9	-0.4
CC1=C(C(=O)Nc2cccc(C(=O)NC3CCCC(C)C3C)c2)SCCO1 (centres undefined)	3.9	-0.2	-3.8	-4.8	/	/
CSc1nc2c([nH]1)c(=S)n(C)c(=O)n2C	-8.8	1.0	8.4*	-1.4	9.0*	0.6
c1ccc(-c2ccccc2OCCCCN2CCCCC2)cc1	-9.5	-0.6	-2.2	0.6	/	/
COc1ccc(C)cc1NC(=O)c1ccccc1NS(=O)(=O)c1cccc2cccnc12	-6.0	-0.9	8.1*	1.6	-3.4	-1.3
CN(C)CCN(C(=O)/C=C/c1cccs1)c1nc2c(F)cc(F)cc2s1	2.8	-10.2	23.5*	-0.8	23.1*	-0.1
CCOC(=O)CCS(=O)(=O)c1nc(-c2ccccc2)cc(C(F)(F)F)n1	17.6	/	/	4.3	/	/
O=C(Nc1c2c(nn1-c1ccc([N+](=O)[O-])cc1)CS(=O)(=O)C2)c1cccs1	10.1	0.7	0.3	-0.7	/	/
O=C1CC(Sc2ccc(Cl)cc2)C(=O)N1c1ccc2c(c1)OCCO2 (centres undefined)	11.7	1.0	8.4*	0.7	-2.6	0.5
CCN(CC)CCN1C(=O)C(=O)/C(=C(/O)c2ccncc2)C1c1ccccc1F (centres undefined)	-5.4	-0.8	1.0	2.5	/	/
CCN(C[C@H]1N[C@@](Cc2ccccc2)(C(=O)OC)[C@H]2C(=O)N(Cc3ccccc3)C(=O)[C@@H]12)C(=O)NC(C)C	-2.9	0.5	9.2*	-8.3	-4.2	1.3
Cc1cc(C(=O)OC(C)C(=O)N2CCc3ccccc32)ccc1[N+](=O)[O-] (centres undefined)	38.1	0.8	-1.0	-0.6	/	/
CN(c1ccccc1)S(=O)(=O)c1ccc(NC(=O)c2ccccc2)cc1	15.1	-0.4	-2.1	4.3	/	/
CCc1cc(=O)oc2c3c(cc(OCC(=O)NCCCn4ccnc4)c12)OC(C)(C)CC3	-2.2	7.9	2.0	0.7	/	/
